Screening results as filed in PubChem.
Hits are enriched below; roughly 7.9% of the tested compounds scored in any of these assays.
Her2 expr inh = lowers expression of human Her2 kinase. SKBR-3 HER2 protein level, AlphaScreen, 18-24 h; stronger effect = lower value. HER2 level % of control, % at 10 µM. hit rate 0.69% among 65,000. AID 645;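 active = HER2 level under 5% of the carrier-only control; inconclusive = no clear call, values can overlap the other calls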;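 note: 100% = DMSO carrier and 0% = 500 nM PU-H71 HSP90 inhibitor; lower value means stronger loss of Her2 protein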
M1 agonist = activates the M1 muscarinic receptor; CHO-M1 cells, Fluo-4 calcium fluorescence, agonist mode; stronger effect = higher value; B-score at 10 µM; hit rate 3% among 64,000; AID 626;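 active = fluorescence rise, raw or as B-score row- and column-corrected plate score, outside the 99.7% band of its plate's samples, either direction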
M1 antagonist = M1 muscarinic receptor (rat) antagonism; P08482; CHO-M1 cells, Fluo-4 calcium, ACh EC80 antagonist mode; stronger effect = lower value; B-score at 10 µM; hit rate 3.4% among 64,000; AID 628;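 active = calcium fluorescence response, raw or row-and-column corrected B-score, differing from the plate sample mean either way at a set confidence level, mostly lower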
PLAP act = activates human placental alkaline phosphatase | P05187 | purified PLAP enzyme, luminescent substrate read-out; stronger effect = higher value | activation fold at 20 µM | hit rate 1.2% among 96,000; in the data active = activation fold above about 2
Cav32 inh = inhibitors of human Cav3.2 T-type calcium channel; AID 449739; hit rate 4% among 100,000; B-score at 10 µM; Cav3.2-expressing cells, Fluo-4 calcium fluorescence FDSS; stronger effect = lower value;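 active = single-dose well whose peak fluorescence ratio is a statistical outlier from its plate by either plate-standardised score or position-corrected B-score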
M1 agonist conf = confirmation of rat M1 muscarinic receptor agonists | shares compounds with M1 agonist | CHO-M1 cells, Fluo-4 calcium fluorescence, agonist mode; actives lie on both sides | fluorescence change (max-min) at 10 µM | hit rate 19% among 1,700 | AID 1488;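 active = fluorescence change differs from the solvent-only DMSO control mean at a set confidence level in both duplicate runs; inconclusive = differs from solvent-only control mean in just one of two runs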;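 note: an EC20 dose of acetylcholine follows compound addition during the same imaging run; raw fluorescence intensity difference in instrument units with no normalization to controls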
M4 agonist ctr = counter-screen for M1 agonists: activity at rat M4 receptor; shares compounds with M1 agonist; CHO M4/Gqi5 cells, Fluo-4 calcium fluorescence, agonist mode; actives lie on both sides; fluorescence change (max-min) at 10 µM; hit rate 9% among 1,700; AID 1741;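 active = fluorescence change differing from the plate's solvent-only control wells at 99.7% confidence in both duplicates, whether higher or lower; inconclusive = differs from solvent controls in only one of two duplicates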
Target sequence (P08485 whole entry, looked up): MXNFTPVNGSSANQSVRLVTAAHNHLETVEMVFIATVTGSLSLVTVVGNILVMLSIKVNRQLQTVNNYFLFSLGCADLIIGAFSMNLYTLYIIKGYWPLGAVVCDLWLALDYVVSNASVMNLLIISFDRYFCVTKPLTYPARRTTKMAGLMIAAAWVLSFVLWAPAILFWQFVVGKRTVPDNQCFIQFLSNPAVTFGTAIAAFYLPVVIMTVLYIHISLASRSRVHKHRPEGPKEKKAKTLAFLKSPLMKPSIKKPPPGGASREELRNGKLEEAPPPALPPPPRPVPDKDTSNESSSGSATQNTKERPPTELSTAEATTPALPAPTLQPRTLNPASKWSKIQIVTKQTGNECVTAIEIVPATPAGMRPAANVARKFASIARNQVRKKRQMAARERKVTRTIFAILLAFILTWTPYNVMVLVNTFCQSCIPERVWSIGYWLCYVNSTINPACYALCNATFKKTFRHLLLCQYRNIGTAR
M1 antag confirm = confirmation of rat M1 muscarinic receptor antagonists; calcium response (max-min fluorescence) at 10 µM; AID 677; hit rate 43% among 1,700; shares compounds with M1 antagonist; CHO-M1 cells, Fluo-4 calcium, ACh EC80 antagonism; stronger effect = lower value;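 active = calcium response below the same-plate mean of wells given acetylcholine alone at its 80%-effect dose, minus 3 SD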;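 note: raw fluorescence intensity difference in arbitrary instrument units and not normalized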
mGluR4 antag = mGluR4 (human) activity, M1 antagonist secondary assay. fluorescence response (max-min) at 10 µM. AID 678. shares compounds with M1 antagonist. hit rate 0.9% among 1,700. CHO-mGluR4 calcium flux, Fluo-4 fluorescence, glutamate EC80; stronger effect = lower value;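 active = fluorescence response below the plate's average for near-maximal glutamate wells, less 3 SD of those wells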;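 note: raw unnormalized fluorescence span taken in the window right after glutamate addition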
Numbers without * were called inactive; ? = inconclusive; / = not tested or not shown.

SMILES | Her2 expr inh | M1 agonist | M1 antagonist | PLAP act | Cav32 inh | others
CCCCN1C(=O)NC(=O)C2(Cc3c(nc4c(C)cccn4c3=O)N3CCc4ccccc4C32)C1=O (stereo not drawn) | 1.2* | 1.6 | -0.68 | 1.6 | /
CCN1CCN(C(=O)COc2ccc3c(c2)C(=O)CC2(CCN(C(C)=O)CC2)O3)CC1 | / | / | / | 2.7* | 0.022
CC(=NCCN1CCCCC1)c1c(O)n(Cc2ccccc2)c(=O)[nH]c1=O | 113 | 0.14 | -2.4* | 1.4 | 0.56 | M1 antag confirm=562;mGluR4 antag=228
CCCC(=O)OCC[N+](C)(C)C | 116 | 40* | -7.7* | / | 1 | M1 agonist conf=378*;M4 agonist ctr=7.3
COC(=NC1CCCC1)C(O)c1c[nH]c2ccccc12 (stereo not drawn) | 281 | -0.57 | 0.76 | / | -0.23
CC1CCC[C@H](O)CCCCCc2cc(O)cc(O)c2C(=O)O1 (stereo partly drawn) | / | / | / | / | -0.91
CCCCn1c(O)c(C(C)=NC(Cc2c[nH]c3ccccc23)C(=O)OC)c(=O)[nH]c1=O (stereo not drawn) | 97 | -0.044 | 0.017 | 1.1 | -4.3*
C=CCn1c(O)c(C(C)=NCCN2CCCCC2)c(=O)[nH]c1=O | / | / | / | 1 | 0.34
CN1CCC(N(C)c2ncnc3ccc(Br)cc23)CC1 | 120 | -0.34 | -0.9* | 1 | 0.03 | M1 antag confirm=516;mGluR4 antag=244
Nc1ccccc1C(=O)OC1CSC1 | 111 | 0.24 | -6.2* | 0.9 | 0.19 | M1 antag confirm=668;mGluR4 antag=241
CNCC(O)c1cccc(OC(=O)c2ccccc2C)c1 (stereo not drawn) | 138 | -3.3* | 0.58 | 0.9 | / | M1 agonist conf=-14;M4 agonist ctr=?
CC(=O)OC1(c2ccccc2)CCN(C2CCCCC2)CC1C (stereo not drawn) | / | / | / | / | 0.52
CCN(CC)CCCN=C(C)c1c(O)n(-c2ccc(C)cc2)c(=O)[nH]c1=O | 76 | -0.039 | -0.061 | 0.9 | -0.27
Oc1ccc(C2NCc3ccccc3-n3cccc32)cc1Cl (stereo not drawn) | 56 | -1.8 | -3.5* | 1.5 | -1.6 | M1 antag confirm=579;mGluR4 antag=248
CCN1C[C@]2(COC)CC[C@H](OC)[C@@]34C5C[C@H]6C(=O)C5[C@](O)(C[C@H]6OC)[C@@](O)(C(OC)C23)[C@@H]14 (stereo partly drawn) | / | / | / | / | 1.6
Cc1ccc(C(=O)C2CN3CCC2CC3)cc1 (stereo not drawn) | 119 | 12* | -2.5 | 0.8 | -0.15 | M1 agonist conf=-18;M4 agonist ctr=?
O=S1(=O)CC2(N3CCOCC3)CCCCCCC21 (stereo not drawn) | 87 | 2.9* | 0.45 | 1 | -0.039 | M1 agonist conf=-12;M4 agonist ctr=-39
O=c1[nH]c(=O)n(Cc2ccco2)c(O)c1C=NCCCn1ccnc1 | 98 | -0.38 | -2.8* | 0.8 | / | M1 antag confirm=672;mGluR4 antag=262
O=S1(=O)CC2(N3CCOCC3)CCCCC21 (stereo not drawn) | 83 | -0.33 | 0.36 | 1.1 | -0.8
CN1C(=O)/C(=C\c2ccc(N3CCCCC3)o2)C(=O)NC1=S | / | / | / | 0.4 | -4.8*
Cc1ccc(N2C(=O)/C(=C/c3ccc(CN(CCC#N)S(C)(=O)=O)o3)C(=O)NC2=S)cc1C | / | / | / | 1.4 | 1.2
CN1CC=C2C(C#N)=C(N)C(C#N)(C#N)C(c3ccncc3)C2C1 (stereo not drawn) | 117 | 78* | -1.2 | 1 | -1 | M1 agonist conf=242*;M4 agonist ctr=212*
COc1cccc2c1O[C@H]1C(=O)CC[C@H]3CN(C)CCC231 (stereo partly drawn) | / | / | / | / | 0.36
COCCOC(=O)C1=C(N)OC(C)=C(C(=O)OC)C12C(=O)Nc1ccccc12 (stereo not drawn) | 91 | -0.46 | 0.44 | 1.3 | 0.62
CCCc1[nH]nc2c1C1(C(=O)N(Cc3ccccc3)c3ccccc31)C(C(=O)OC)=C(N)O2 (stereo not drawn) | / | / | / | 1.9 | /
SMILES | Her2 expr inh | M1 agonist | M1 antagonist | PLAP act | Cav32 inh | others
Cc1cccn2c(=O)c3c(nc12)N1CCc2ccccc2C1C1(C3)C(=O)NC(=O)N(C)C1=O (stereo not drawn) | / | / | / | 1.6 | 0.05
COC(=O)C(O)(c1ccc(NC(=S)NC(=O)c2ccccc2)cc1)C(F)(F)F (stereo not drawn) | / | / | / | 0.9 | -3.1
Cc1nc2ccccc2c(=O)n1-n1cnnc1 | 95 | -0.7 | -2.7* | 1 | -0.033 | M1 antag confirm=726;mGluR4 antag=236
CCCCn1c(O)c(C(CC)=NCc2ccc3c(c2)OCO3)c(=O)[nH]c1=O | 101 | 4.3* | -0.8 | 0.9 | -5.1* | M1 agonist conf=5.3;M4 agonist ctr=-24
C#CCN1C(=O)C2(C(C#N)=C(N)OC(C)=C2C(=O)OCc2ccccc2)c2ccccc21 (stereo not drawn) | 89 | 0.0004 | -0.0078 | 1.4 | -0.86
COc1cc(Br)cc(CN2CCN(C)CC2)c1O | 82 | -0.82 | -3.9* | 1.2 | 1.1 | M1 antag confirm=378*;mGluR4 antag=278
CC(O)(CS(=O)(=O)c1cccc(C(F)(F)F)c1)C(=O)Nc1ccc(C(F)(F)F)cc1 (stereo not drawn) | / | / | / | 1.2 | -1.4
O=P(O)(O)C12CC3CC(CC(C3)C1)C2 | 99 | -1.1 | 0.54 | 1 | 0.76
CN1C(=O)C2C[C@@]3(Br)c4ccccc4N(OOSc4ccccc4)[C@H]3N2C(=O)[C@@H]1Cc1ccccc1 (stereo partly drawn) | / | / | / | / | -0.66
COc1ccc(C2(c3cccc(O)c3OC)CCN(C(C)=O)CC2)cc1O | / | / | / | / | -0.047
O=C(Cn1cnc2sc3c(c2c1=O)CCCC3)NCCCC(=O)N1CCC2(CC1)OCCO2 | / | / | / | 1.3 | -0.4
CCn1nc(-c2ccccc2)nc2c(=O)n(C)c(=O)nc1-2 | -14* | 25* | -0.41 | / | -1.7 | M1 agonist conf=187*;M4 agonist ctr=?
O=C(Cc1ccccc1)OCCN1CCCCC1 | 89 | 1.2 | -3.5* | 1 | 0.3 | M1 antag confirm=507*;mGluR4 antag=242
Cc1cccc(C(=O)NC(Oc2ccccc2)C(Cl)(Cl)Cl)c1 (stereo not drawn) | / | / | / | 0.9 | -2.9
O=c1c2ccccc2nc(-c2ccccc2)n1-n1cccc1 | 94 | 0.97 | -2* | 0.9 | -0.19 | M1 antag confirm=632;mGluR4 antag=249
CC(C)N1OC2CC1c1nc3ccccc3n1C2 (stereo not drawn) | / | / | / | / | 0.58
O=C(c1cc(-c2cccnc2)nc2ccc(Cl)cc12)N1CCC2(CC1)OCCO2 | 78 | 2.8* | -1.1 | 1 | 0.91 | M1 agonist conf=-35*;M4 agonist ctr=-90
COC(=O)C1=C(c2cccc(OC)c2OC)C[C@@H]2CC[C@H]1N2C(=O)NC(C)C | / | / | / | / | 0.0032
NC(=O)C1(N2CCCCC2)CCN(Cc2ccccc2)CC1 | / | -0.22 | 0.68 | 1 | 0.3
O=c1[nH]c(=O)n(CCc2ccc(F)cc2)c(O)c1C=NCCCn1ccnc1 | 105 | -0.69 | 0.25 | 1.4 | 0.3
COc1ccc(P2(=O)Nc3ccccc3N2)cc1 | 89 | 8.4* | -0.3 | 1 | -2.1* | M1 agonist conf=154*;M4 agonist ctr=163*
O=C(c1cc(-c2cccnc2)nc2ccccc12)N1CCC2(CC1)OCCO2 | 99 | 0.68 | -0.14 | 1.2 | 0.45
N[C@@H]1CCCC[C@H]1N.O=C(O)C(=O)O.[Pt] | / | / | / | / | -1.1
